Measurements reported in PubChem BioAssay (NCATS).
Several values for one entry are separate records, joined by “and”; a condition that tells them apart may be missing. Equal values may be shown once. Inconclusive results are not listed. A call without a number means that no potency is given here. A number with no mark means an inactive call. Activity calls are given as the source filed them. The call rests on the fitted dose curve; in most records, active means well fitted curve in the direction sought with a large enough effect; inconclusive means small, poorly fitted or top-dose-only effect, or another doubt; inactive means no such curve, though single readings can be large; an effect the other way counts as inactive or inconclusive.

Experiments:
[1] = target: Cellular tumor antigen p53 (Homo sapiens) (UniProt P04637); assay: Primary qHTS for small molecule compounds that upregulate eGFP-tagged delta133p53alpha (in N-terminal) cells. (AID 2060322); conditions: NCI-H358 eGFP-delta133p53alpha fluorescence, 24 h; activation: hits give high values; further: nearly all actives have a fitted effect of over 75% in size; further: potency means the concentration at half of the fitted maximal effect;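 on activation: cells pre-induced with doxycycline then dosed without doxycycline; series mostly up to about 56 µM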
In short: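 NCI-H358 cells pre-induced 24 h with 10 ng/ml doxycycline for eGFP-delta133p53alpha, plated dox-free and exposed 24 h at 37C to titrated compounds. Fixed, Hoechst-stained; gated GFP peak intensity by laser scanning cytometry, normalized to DMSO (0%) and 57.5 uM 5-azacytidine (100%).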

[2] = target: Aldehyde dehydrogenase, mitochondrial (Homo sapiens) (UniProt P05091); assay: qHTS for Inhibitors of the Aldehyde Dehydrogenase Family (ALDH2) Primary screen (AID 2061308); further: nearly all actives have a fitted effect of over 55% in size
[3] = target: Retinaldehyde dehydrogenase 3 (Homo sapiens) (UniProt P47895); assay: qHTS for Inhibitors of the Aldehyde Dehydrogenase Family (ALDH1A3) Validation screen (AID 2061312); further: nearly all actives have a fitted effect of over 45% in size
[4] = target: Retinaldehyde dehydrogenase 3 (Homo sapiens) (UniProt P47895); assay: qHTS for Inhibitors of the Aldehyde Dehydrogenase Family (ALDH1A3) Primary screen (AID 2061315)
[5] = BET inhibitor-based combinations targeting novel dependencies in MECOM-rearranged (r) AML: SET-2 cell line (AID 2202231); conditions: SET-2 AML cells viability, CellTiter-Glo luminescence, 48 h; viability: hits give low values, concentration not given here; further: nearly all actives have a fitted effect of over 35% in size; further: potency means the concentration at half of the fitted maximal effect
In short: (§1)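 AML cell lines seeded at 500 cells/well, treated with 11-point dose curves for 48 h. Viability by CellTiter-Glo luminescence, normalised to DMSO and empty wells; activity expressed as AUC and per-cell-line Z-transformed AUC.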

[6] = BET inhibitor-based combinations targeting novel dependencies in MECOM-rearranged (r) AML: OCI-AML3 cell line (AID 2202232); conditions: Potency: OCI-AML3 viability; further: nearly all actives have a fitted effect of over 35% in size; further: potency means the concentration at half of the fitted maximal effect
In short: as §1

[7] = BET inhibitor-based combinations targeting novel dependencies in MECOM-rearranged (r) AML: MV-4-11 cell line (AID 2202233); further: nearly all actives have a fitted effect of over 45% in size; further: potency means the concentration at half of the fitted maximal effect
In short: (§2)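 Cells at 500/well were exposed for 48 hr to MIPE v5.0 drugs as 11-point dose curves. Viability was read by CellTiter-Glo luminescence and normalized to DMSO and empty-well controls. Activity was expressed as AUC and per-cell-line Z-AUC.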

[8] = BET inhibitor-based combinations targeting novel dependencies in MECOM-rearranged (r) AML: HNT-34 cell line (AID 2202234); further: nearly all actives have a fitted effect of over 35% in size; further: potency means the concentration at half of the fitted maximal effect
In short: as §2

[9] = BET inhibitor-based combinations targeting novel dependencies in MECOM-rearranged (r) AML: UCSD-AML1 cell line (AID 2202235); further: nearly all actives have a fitted effect of over 40% in size; further: potency means the concentration at half of the fitted maximal effect
In short: as §2

[10] = BET inhibitor-based combinations targeting novel dependencies in MECOM-rearranged (r) AML: AML-191 cell line (AID 2202236; further: nearly all actives have a fitted effect of over 35% in size; further: potency means the concentration at half of the fitted maximal effect)
In short: as §1

[11] = BET inhibitor-based combinations targeting novel dependencies in MECOM-rearranged (r) AML: AML-194 cell line (AID 2202237; further: nearly all actives have a fitted effect of over 40% in size; further: potency means the concentration at half of the fitted maximal effect)
In short: as §1

Chain of Cellular tumor antigen p53 (Homo sapiens) (P04637 whole entry, looked up): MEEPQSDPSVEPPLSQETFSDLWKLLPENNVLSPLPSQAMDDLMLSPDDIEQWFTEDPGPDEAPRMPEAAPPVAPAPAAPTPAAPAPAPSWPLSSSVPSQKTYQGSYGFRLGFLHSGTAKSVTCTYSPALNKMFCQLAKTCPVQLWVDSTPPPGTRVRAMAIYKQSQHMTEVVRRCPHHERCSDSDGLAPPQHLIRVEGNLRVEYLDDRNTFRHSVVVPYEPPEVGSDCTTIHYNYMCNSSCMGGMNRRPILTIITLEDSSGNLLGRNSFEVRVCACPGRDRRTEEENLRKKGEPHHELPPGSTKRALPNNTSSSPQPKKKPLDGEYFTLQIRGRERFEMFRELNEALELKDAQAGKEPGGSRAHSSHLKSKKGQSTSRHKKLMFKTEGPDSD

Row | SMILES | Potency [1] | Potency [2] | Potency [3] | Potency [4] | Potency [5] | Potency [6] | Potency [7] | Potency [8] | Potency [9] | Potency [10] | Potency [11] | activation [1] | viability [5] [%]
1 | CC(=O)Nc1ccc([C@H](C)C(=O)Nc2ncc(C(C)C)s2)cc1 | 3.06 µM (active) and 2.69 µM (active) | inactive | inactive | inactive | 3.32 µM (active) | 7.42 µM (active) | 5250 nM (active) | 3.32 µM (active) | 3320 nM (active) | 1.86 µM (active) | 2.95 µM (active) |  | 
2 | CC[C@@]1(O)C(=O)OCc2c1cc1n(c2=O)Cc2cc3cc(O)ccc3nc2-1 | 1.51 µM (active) and 19.3 µM (active) | inactive | inactive | inactive | 0.0332 µM (active) | 0.0148 µM (active) | 6.6 nM (active) | 0.0074 µM (active) | 13.2 nM (active) | 0.0132 µM (active) | 0.0209 µM (active) |  | 
3 | Cc1noc2c1-c1ccccc1C(c1ccc(Cl)cc1)=N[C@H]2CC(N)=O |  | inactive | inactive | inactive | 2.35 µM (active) | 1.32 µM (active) | 525 nM (active) | 1.48 µM (active) |  |  |  | 32.4% | 
4 | COc1cc(CCc2cc(NC(=O)c3ccc(N4C[C@@H](C)N[C@@H](C)C4)cc3)n[nH]2)cc(OC)c1 |  | inactive | inactive | inactive | 20.9 µM (active) | 18.6 µM (active) | 2090 nM (active) | 7.42 µM (active) | 7420 nM (active) | 16.6 µM (active) | 14.8 µM (active) | 1.33% and -3.34% | 
5 | Cc1cc(C)nc(SCC(=O)Nc2ncc(Cc3cccc4ccccc34)s2)n1 |  | inactive | inactive | inactive |  |  |  |  |  |  |  | -8.11% | 
6 | CC1(C)CC(NC(=O)C(=O)Nc2ccc(Br)cc2)CC(C)(C)N1 | 13.5 µM (active) | inactive | inactive | inactive |  |  |  |  |  |  |  |  | 
7 | OC[C@H]1O[C@@H](Oc2cc(O)cc(/C=C/c3ccc(O)cc3)c2)[C@H](O)[C@@H](O)[C@@H]1O |  | inactive | inactive | inactive |  | inactive | inactive | inactive | inactive | inactive | inactive | -6.21% | 115
8 | O=C(O)CCNc1cc(N2CCc3ccccc3CC2)nc(-c2ccccn2)n1 |  | inactive | inactive | inactive |  | inactive | inactive | inactive | inactive | inactive | inactive | -6.15% and -0.477% and 0.955% | 103
9 | COc1nc(C)cnc1NS(=O)(=O)c1cccnc1-c1ccc(-c2nnco2)cc1 |  | inactive | inactive | inactive |  | inactive | inactive | inactive | inactive | inactive | inactive | 13.1% and 3.34% | 115
10 | Cc1ccc(NC(=O)C(C)C)cc1C1CCN(Cc2ccc(Oc3ccc(F)c(F)c3)cc2)CC1 |  | inactive | inactive | inactive |  |  |  |  |  |  |  | 16.7% | 
11 | CC(C)c1cc(C(=O)N2Cc3ccc(CN4CCN(C)CC4)cc3C2)c(O)cc1O |  | inactive | inactive | inactive | 0.263 µM (active) | 0.296 µM (active) | 74.2 nM (active) | 0.209 µM (active) | 263 nM (active) |  |  | -13.4% | 
12 | COc1ccc2nc3n[nH]c(C)c3c(NCCOCCO)c2c1 |  | inactive | inactive | inactive |  | inactive | inactive | inactive | inactive | inactive | inactive | 6.21% | 97
13 | CCCCNc1ncc2c(-c3ccc(CN4CCN(C)CC4)cc3)cn(C3CCC(O)CC3)c2n1 (stereo not drawn) | 21.3 µM (active) | inactive | inactive | inactive | 14.8 µM (active) and 11.8 µM (active) | 6.61 µM (active) and 4.68 µM (active) | 59 nM (active) and 93.4 nM (active) | 1.05 µM (active) and 1.18 µM (active) | 4.17 µM (active) and 3.32 µM (active) | 833 nM (active) and 1.18 µM (active) | 742 nM (active) and 1.05 µM (active) |  | 
14 | CC[C@@H](C)Nc1cc(C(=O)NC2CC3CC[C@@H](C2)N3c2ccc(C(=O)C3CC3)cn2)c(C)cc1C(N)=O (stereo partly drawn) |  | inactive | inactive | inactive | 0.132 µM (active) | 0.0661 µM (active) | 41.7 nM (active) | 0.105 µM (active) | 132 nM (active) | 0.118 µM (active) | 0.105 µM (active) | 20.5% | 
